# The campaign covered roughly 1,200 compounds. About 110 (9.2%) were called active. Not shown: some 8% with an inconclusive outcome.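 Rule for the calls: active = pathway reporter half-maximal dose under half the control reporter's, or control reporter unaffected while pathway reporter is inhibited; inconclusive = either signal flat at 30 to 70% inhibition or poorly fitted; inactive = the rest.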 Not all results are given here. Results with a measured potency or affinity are listed apart.
# Assay: TES1-eGFP NF-kB reporter inhibition versus Tet-On dsRED, dose response, selectivity assay for LMP1 NF-kB inhibitor project, imaging, HEK293T, dual-color eGFP/dsRED, cherry-picks (AID 588398)
# Settings: 48 h; HEK293T Tet-On dsRED counter-screen channel, at 19.5 µM (top of the series)
row,Structure (SMILES),outcome
1,CN(C)CC(C)(C)CNS(=O)(=O)c1ccc(OC(F)(F)F)cc1,inactive
2,COc1ccc2[nH]c3c(=O)n(CCCCC(=O)N4CCC(C(N)=O)CC4)c(=S)[nH]c3c2c1,inactive
3,COc1ccc2cc(C(N)=O)/c(=N\NC(=O)c3ccccc3)oc2c1,inactive
4,CN(C)/C=C/C(=O)c1ccc2noc(-c3ccccc3)c2c1,inactive
5,N#Cc1c(NC(=O)CCCC(=O)O)sc2c1CCCCC2,inactive
6,CC(C)[C@H](N[C@@H](C)c1ccccc1)c1c(O)ccc2ccccc12,inactive
7,CC(=O)c1c(C)[nH]c(C(=O)Nc2ccc(C)cn2)c1C,inactive
8,COc1ccc(Nc2oc(COc3ccccc3OC)nc2C#N)cc1,inactive
9,COc1cc2nc(NC(=O)c3ccco3)sc(=O)c2cc1OC,inactive
10,CCOC(=O)C1=C(C)N(C)C(=O)NC1c1ccccc1OC (centres undefined),inactive
11,O=C(Nc1cc(S(=O)(=O)N2CCOCC2)ccc1Cl)c1ccncc1,inactive
12,O=C1C2CCCN2c2ccc(S(=O)(=O)N3CCOCC3)cc2N1Cc1ccccc1F (centres undefined),inactive
13,CCn1nc(C(=O)Nc2nc(-c3ccccn3)cs2)c2ccccc2c1=O,inactive
14,COc1ccc(C2CC(C(F)(F)F)n3ncc(C(=O)NCc4cccnc4)c3N2)cc1OC (centres undefined),inactive
15,C=CCN=C1NN=C(c2cc(C)n(CCOC)c2C)CS1,inactive
16,Cc1cccc(C)c1NC(=O)CN(C)CC(=O)Nc1ccccc1Oc1ccccc1,inactive
17,Cc1sc2nc(SCC(=O)OC(C)C)n(C)c(=O)c2c1C,inactive
18,O=C(c1ccc(Cl)cc1)N1CCN(CCOc2ccccc2)CC1,inactive
19,Cc1cccc(Cn2cc(SCC(=O)Nc3nccs3)c3ccccc32)c1,inactive
20,O=C(CSc1nc2ccccc2c(=O)n1CCCN1CCOCC1)Nc1ccc(Br)cc1,inactive
21,O=C(Cn1cc(CNC(=O)C2CCCCC2)nn1)Nc1cc(C(F)(F)F)ccc1Cl,inactive
22,COc1ccc(NC(=O)c2cc3ccccc3oc2=O)cc1,inactive
23,COc1ccc(C(=O)Nc2cccc(C(=O)N/N=C/c3ccc(OC)cc3OC)c2)cc1,inactive
24,COc1cc(NC(=S)N2CCN(CCO)CC2)cc(OC)c1,inactive
25,CCCc1nc(SCC(=O)NCc2ccco2)c2c(=O)n(C)c(=O)n(C)c2n1,inactive
26,Oc1c(N=NC(=S)Nc2ccccc2F)c2ccccc2n1Cc1ccccc1F,inactive

row,Structure (SMILES),outcome
1,O=C1C=Cc2cccc3ccc(O)c1c23,inactive
2,COc1ccc(OC)c(CCNC(=O)CCn2nc(C)c3c(C)n(-c4ccccc4)nc3c2=O)c1,inactive
3,CC1S/C(=C(\C#N)C(=O)NCc2ccco2)N(Cc2ccco2)C1=O (centres undefined),inactive
4,COc1cc(/C=C2/SC(=S)N(Cc3ccccc3)C2=O)ccc1OCC(=O)O,inactive
5,CCc1ccc(/C=C2\SC(=S)N(CCCC(=O)NC3=NCCS3)C2=O)cc1,inactive
6,O=C(CCCN1C(=O)/C(=C/c2ccccc2Cl)SC1=S)NNC(=O)c1ccccc1Cl,inactive
7,Cc1ccc(C2=C/C(=C\c3cccnc3)C(=O)O2)cc1,inactive
8,O=C(O)CN1C(=O)/C(=C\c2ccccc2OCc2ccc(Cl)cc2Cl)SC1=S,inactive
9,CCCC(C)NC(C)C(=O)NC1CCCC1 (centres undefined),inactive
10,COc1ccc(C(=O)Nn2c(SCC(=O)NCc3ccco3)nc3ccccc3c2=O)cc1,inactive
11,O=C(Nc1ccc(Br)cc1)C1CC(O)CN1C(=O)OCc1ccccc1 (centres undefined),inactive
12,CCOc1ccc(NC(=O)CCc2nnc3ccc(N4CCC5(CC4)OCCO5)nn23)cc1,inactive
13,COc1ccc(N2CCN(c3ncnc4c3[nH]c3ccccc34)CC2)cc1,inactive
14,CC1(C)CN(Cc2ccccc2)C(=O)[C@H]1CC(=O)Nc1ccccc1,inactive
15,CC(=O)c1ccccc1OCC(=O)Nc1cccc(S(=O)(=O)N2CCCC2)c1,inactive
16,Cc1ccc(C(=O)Nc2cccc(C(F)(F)F)c2)cc1Nc1ncnc2nc[nH]c12,inactive
17,CC(=O)Nc1ccc(C=NNc2nnc(NN=Cc3ccc(NC(C)=O)cc3)c3ccccc23)cc1,inactive
18,Cc1ccnc(NC(=O)c2cccc(NC(=O)c3ccc(Cl)c(Cl)c3)c2)c1,inactive
19,COc1ccc(NC(=O)COC(=O)/C=C/c2ccc(OC)c(S(=O)(=O)N3CCOCC3)c2)cc1,inactive
20,COc1ccc(C=C2CS(=O)(=O)CC(=Cc3ccc(OC)cc3)C2=O)cc1,inactive
21,COC(=O)[C@@]1(Cc2ccccc2)[C@H]2C(=O)N(Cc3ccccc3)C(=O)[C@H]2[C@H]2CN=C(SCc3ccc(Cl)cc3)N21,inactive
22,CCOc1ccc(NC(=S)N=Nc2c(O)[nH]c3ccccc23)cc1,inactive
23,CC(NC(=O)CNC(=O)OCc1ccccc1)C(=O)N1CC(O)CC1C(=O)OCc1ccccc1 (centres undefined),inactive
24,CCN1CCN(Cc2ccc(NC(=O)c3ccc(C)c(NC(=O)c4cccc5[nH]ccc45)c3)cc2C(F)(F)F)CC1,inactive
25,Cc1ccc(C)c(Cn2c(O)c(N=NC(=S)Nc3ccccc3F)c3ccccc32)c1,inactive
26,COc1cc(OC)cc(-c2cc3nc(C)c(CCC(=O)O)c(C)n3n2)c1,inactive

row,Structure (SMILES),outcome
1,O=C(C[n+]1ccccc1)N/N=C/c1ccc(O)cc1,inactive
2,C#CCN(C[C@@H]1[C@@H](OC(=O)NCc2ccccc2F)[C@@H](OC(=O)NCc2ccccc2F)Cn2c(=O)ccc(=O)n21)S(=O)(=O)c1ccc(C)cc1,inactive
3,Cc1ccnc(NC(=O)c2ccc(OCC3CCCO3)cc2)c1 (centres undefined),inactive
4,Cc1ccc(-n2c(=O)c3c(c4cc(C)ccc4n3C)n(CC(=O)NCC3CCCO3)c2=O)cc1 (centres undefined),inactive
5,CCOc1ccc(C(=O)NC(=S)N(Cc2ccccc2)Cc2ccccc2)cc1,inactive
6,O=C(Nc1cc(Cl)ccc1Cl)C1Cc2ccccc2O/C1=N\O (centres undefined),inactive
7,CCOC(=O)c1sc2nc(C)nc(NCc3ccccc3)c2c1C,inactive
8,COc1ccc(CN2C(=O)c3cccnc3C2Nc2cc(Cl)ccc2OC)cc1 (centres undefined),inactive
9,CCC(=O)NC(c1cc(Cl)c2cccnc2c1O)C1CC1 (centres undefined),inactive
10,CCC(=O)NC(c1ccc(C)cc1)c1cc(Cl)c2cccnc2c1O (centres undefined),inactive
11,CC(=O)NC(c1ccc(Cl)cc1Cl)c1ccc2cccnc2c1O (centres undefined),inactive
12,CN(C)S(=O)(=O)c1ccc(Cl)c(C(=O)NCCNC(=O)c2cc(S(=O)(=O)N(C)C)ccc2Cl)c1,inactive
13,CCNc1nc(CN2CCOCC2)nc2sc3c(c12)CCC3,inactive
14,Cc1nn(-c2ccccc2)c(Cl)c1C(=O)N1CCN(c2ncnc3c2cnn3-c2ccccc2)CC1,inactive
15,O=c1nc(N/N=C/C=C/c2ccccc2)cn[nH]1,inactive
16,CN(CCNC(=O)C1CCN(S(=O)(=O)N2CCOCC2)CC1)CCc1ccccc1,inactive
17,O=C(N/N=C/c1cc2c3c(c1O)CCCN3CCC2)c1ccccc1O,inactive
18,CCOC(=O)C1CCN(S(=O)(=O)Cc2ccccc2)C1=O (centres undefined),inactive
19,CCOC(=O)CCSc1nc(N2CCOCC2)c2c(c1C#N)CC(C)(C)OC2,inactive
20,COc1ccc(C=NNc2nc3ccccc3s2)cc1,inactive
21,C(=Cc1nc2ccccc2o1)c1ccc2c(c1)OCO2,inactive
22,c1ccn2cc(-c3ccc4c(c3)OCCO4)nc2c1,inactive
23,CC1CCN(CCOc2ccc(C(=O)c3ccccc3)cc2)CC1,inactive
24,CCC(C)[C@H](NC(=O)NCc1cccnc1)C(=O)OC (some centres undefined),inactive
25,CCOc1ccc(Nc2ncnc3ccc([N+](=O)[O-])cc23)cc1,inactive
26,Cc1cc(C(=O)COc2cccnc2[N+](=O)[O-])c(C)n1-c1ccccc1F,inactive

row,Structure (SMILES),outcome
1,O=C1CCCCC1Sc1nnc(-c2ccc3c(c2)OCO3)o1 (centres undefined),inactive
2,C=CCn1c(=O)/c(=C/c2ccc(Cl)cc2)s/c1=C(\C#N)c1nnc2n1CCCCC2,inactive
3,Cc1ccc(OCC(=O)NNC(=S)NC(=O)C2CCCCC2)c(C)c1,inactive
4,Cc1cc(NC(=O)c2ccc(C)s2)n(-c2nc3ccccc3[nH]2)n1,inactive
5,COc1ccc(OC)c(NC(=O)COC(=O)COc2ccc(Nc3ccccc3)cc2)c1,inactive
6,C(=Cc1cnc2ccccc2n1)c1ccc2c(c1)OCO2,inactive
7,CCOc1ccc(NC(=O)c2ccc(N3CC4CC(C3)c3cccc(=O)n3C4)c(NC(=O)c3cccnc3)c2)cc1 (centres undefined),inactive
8,COc1ccc(N2C(=O)C(Cl)=C(NCc3ccccc3)C2=O)cc1,inactive
9,Cc1ccc(S(=O)(=O)N2CCN(C(=O)COC(=O)COc3ccc(Cl)cc3)CC2)c(C)c1,inactive
10,CCOc1ccccc1/C=C/c1onc(C)c1S(=O)(=O)N1CCC(C(=O)N(CC)CC)CC1,inactive
11,CCOC(=O)N1CCC(NC(=O)C2CCCN(Cc3nc(-c4cccc(Cl)c4)oc3C)C2)CC1 (centres undefined),inactive
12,COc1ccc(S(=O)(=O)N2CCCCCC2)cc1C(=O)OCc1cccc(OC)c1OC,inactive
13,Fc1cccc(Cl)c1/C=N/n1c(-c2cccnc2)n[nH]c1=S,inactive
14,CC(=O)c1cccc(NC(=O)Nc2ccc(C(=O)N3CCOCC3)cc2)c1,inactive
15,O=C(c1ccccc1Br)N1CCN(Cc2ccc3c(c2)OCO3)CC1,inactive
16,CCC(=O)NC(c1ccc(Cl)cc1Cl)c1ccc2cccnc2c1O (centres undefined),inactive
17,CC(=O)NC(c1ccc(Cl)cc1)c1ccc2cccnc2c1O (centres undefined),inactive
18,Cc1ccc2[nH]c3c(c2c1)CCCC3NC(=O)CCl (centres undefined),inactive
19,Cc1cccc(-n2c(O)c(C=Nc3c(C)n(C)n(-c4ccccc4)c3=O)c3ccccc3c2=O)n1,inactive
20,CC(=O)OC1CCC2(C)C(CCC3C4CC=C(C(C)=O)C4(C)OC(=O)CC32)C1 (centres undefined),inactive
21,O=C1NC(=O)/C(=C\c2ccc(OCc3cccc(C(=O)O)c3)c(Cl)c2)N1,inactive
22,CN1CCN(C(=O)C2=C[C@@H](C(C)(C)C)C[C@@H](OCc3ccc(CO)cc3)O2)CC1,inactive
23,COc1ccc(N2CCN(CCNC(=O)CCCn3c(=O)[nH]c4cc(Cl)ccc4c3=O)CC2)cc1,inactive
24,CCn1c2ccccc2c2cc(/C=N/NC(=O)c3ccncc3)ccc21,inactive
25,CCn1c2ccccc2c2cc(/C=N/NC(=O)c3cc(O)cc(O)c3)ccc21,inactive
26,CCn1c(SC(C)C)nnc1-c1c[nH]c2ccccc12,inactive

# From PubChem BioAssay AID588398 (Broad Institute, 2011)
